Test results reported in PubChem BioAssay.
Calls of active or inactive are those of the source.

Experiments:
[1] = tested on: Human papillomavirus type 1a protein E7 (residues 44-93); assay: small molecules binding HPV E7 44-93 – biochemical, small-molecule microarray, residues 44-93, 635 nm fluorescence, primary screen (AID 1108); conditions: fluorescence 635 nm, higher = more signal;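 also: E7 fragment applied at 1 µg/mL in TBST for 1 h at 4 C; score combines spot fluorescence with its signal to noise ratio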
[2] = hepatitis C replication reporter changes, two-sided – Huh7 cells, luciferase reporter, HCV replication inhibitor project, primary screen (AID 1109); conditions: Huh7 HCV replicon luciferase reporter, 48 h; higher = more signal;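 also: huh7 hepatoma cells harbouring a luciferase neomycin HCV replicon reporter; luciferase luminescence as measure of HCV replicon replication; test concentration not given here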
[3] = target: Left-right determination factor 2 (Homo sapiens) (UniProt O00292); assay: small molecules binding LEFTY2 protein – biochemical, small-molecule microarray, 635 nm fluorescence scan, primary screen (AID 1110); conditions: higher = more signal
[4] = target: Calmodulin-1 (Homo sapiens) (UniProt P0DP23); assay: small molecules binding calmodulin-1 with EGTA – biochemical, small-molecule microarray, Cy5-labelled CALM1, profiling panel (AID 1111); conditions: Cy5-CALM1 binding fluorescence, higher = more signal;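 also: labelled calmodulin applied in Tris saline Tween buffer holding calcium plus EGTA and DTT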
[5] = target: Calmodulin-1 (Homo sapiens) (UniProt P0DP23); assay: small molecules binding Ca-loaded calmodulin-1 – biochemical, small-molecule microarray, Cy5-labelled CALM1, plus calcium, artefact control for SMM control-protein annotation, profiling panel (AID 1112); conditions: Cy5-CALM1 binding fluorescence, higher = more signal;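 also: score merges spot fluorescence with signal to noise from triplicate slides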
[6] = probe aWnt5a binding to arrayed compounds – biochemical, biotinylated probe, 635/667 nm fluorescence, primary screen (AID 1113); conditions: small-molecule microarray, higher = more signal;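 also: score merges 667 nm fluorescence intensity with signal-to-noise per printed feature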
[7] = probe aShh binding to arrayed compounds – biochemical, biotinylated probe, 635/667 nm fluorescence, primary screen (AID 1114); conditions: small-molecule microarray, higher = more signal;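 also: probe is biotin-labelled aShh protein from a stem cell growth factor screen; measures binding of labelled protein to compounds printed on the slide; score merges feature fluorescence at 667 nm with signal-to-noise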
[8] = probe aNog binding to arrayed compounds – biochemical, biotinylated probe, 635/667 nm fluorescence, primary screen (AID 1115); conditions: small-molecule microarray, higher = more signal;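 also: probe is biotinylated aNog protein used at 0.15 µg/mL for 1 h at 4 C; z-score combines 667 nm fluorescence of each spot with its signal to noise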
[9] = target: Torsin-1A-interacting protein 1 (Homo sapiens) (UniProt Q5JTV8); assay: compound microarray binding of lysate hLAP1 – cell lysate, small-molecule microarray, COS7 lysate, 635/667 nm fluorescence, primary screen (AID 1116); conditions: 635 nm fluorescence, higher = more signal
[10] = target: Alpha-bungarotoxin (Bungarus multicinctus) (UniProt P60615); assay: compounds binding labelled alpha-BTX control protein – biochemical, small-molecule microarray, Alexa647 label, 635/667 nm fluorescence, artefact control for SMM control protein annotation, profiling panel (AID 1117); conditions: alpha-BTX-A647 binding fluorescence, higher = more signal
Albumin (Bos taurus) = Albumin (Bos taurus) (UniProt P02769); assay: compounds binding labelled BSA control protein – biochemical, small-molecule microarray, Alexa647 label, 635/667 nm fluorescence, artefact control for SMM control protein annotation, profiling panel (AID 1118); conditions: BSA-A647 binding, fluorescence 635 nm, higher = more signal;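 also: score merges 667 nm emission intensity and signal-to-noise per printed compound spot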
[11] = probe aXIP binding to arrayed compounds – biochemical, NeuroSMM set, 635/667 nm fluorescence, primary screen (AID 1119); conditions: small-molecule microarray, higher = more signal, called active from +8 up or from −8 down;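 also: probe is the protein aXip251-270 applied at 1 µg/mL to compound-printed slides; binding of probe to printed compounds measured as 667 nm fluorescence plus signal to noise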
[12] = probe aNOTCH3 binding on compound microarray – biochemical, small-molecule microarray, 635/667 nm fluorescence, primary screen (AID 1120); conditions: higher = more signal;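 also: probe is a biotin-tagged antibody raised against NOTCH3 rather than NOTCH3 protein; score merges spot fluorescence near 667 nm with spot signal to noise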
[13] = probe aNOTCH2 binding on compound microarray – biochemical, small-molecule microarray, 635/667 nm fluorescence, primary screen (AID 1121); conditions: higher = more signal;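 also: score merges feature fluorescence read at 667 nm with its signal to noise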
[14] = target: Carbonic anhydrase 2 (Homo sapiens) (UniProt P00918); assay: compounds binding carbonic anhydrase 2 – biochemical, small-molecule microarray, Alexa647-labelled CAII, profiling panel (AID 1122); conditions: CAII-A647 binding fluorescence, higher = more signal
[15] = COS7 lysate on small-molecule microarray, probe aHis, 635 nm (AID 1123); conditions: COS7 cell lysate, fluorescence, higher = more signal;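 also: z-score combines 667nm fluorescence intensity with signal-to-noise per printed compound spot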
[16] = probe aLAP1 signal on lysate-treated microarray – cell lysate, small-molecule microarray, COS7 lysate, primary screen (AID 1124); conditions: probe aLAP1, fluorescence, higher = more signal;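 also: lysate comes from COS7 cells expressing LAP1 and is applied at 0.3 µg/mL; score merges spot fluorescence near 667 nm with signal-to-noise over triplicate slides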
Sam68 (KHDRBS1) = assay: compounds binding KHDRBS1 protein – biochemical, small-molecule microarray, 635 nm fluorescence, primary screen (AID 1125); conditions: higher = more signal;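 also: score merges 667 nm channel intensity with signal to noise over triplicate slides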
[17] = tested on: Chordin-like protein 2 (CHRDL2); assay: compounds binding chordin-like 2 – biochemical, small-molecule microarray, 635 nm fluorescence, primary screen (AID 1126); conditions: fluorescence 635 nm, higher = more signal;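 also: printed compound slides probed with Chrdl2 protein at 4 µg/mL for 1 h at 4 C; score merges 667 nm emission intensity with signal to noise over three replicate slides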
[18] = target: Concanavalin-A (Canavalia ensiformis) (UniProt P02866); assay: compounds binding concanavalin A lectin – biochemical, small-molecule microarray, Alexa647 label, 635 nm, artefact control for SMM control protein annotation, primary screen (AID 1127); conditions: ConA-A647 binding fluorescence, higher = more signal;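 also: z combines 667 nm emission intensity with signal-to-noise across three replicate slides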
Chain of Concanavalin-A (Canavalia ensiformis) (P02866 whole entry, looked up): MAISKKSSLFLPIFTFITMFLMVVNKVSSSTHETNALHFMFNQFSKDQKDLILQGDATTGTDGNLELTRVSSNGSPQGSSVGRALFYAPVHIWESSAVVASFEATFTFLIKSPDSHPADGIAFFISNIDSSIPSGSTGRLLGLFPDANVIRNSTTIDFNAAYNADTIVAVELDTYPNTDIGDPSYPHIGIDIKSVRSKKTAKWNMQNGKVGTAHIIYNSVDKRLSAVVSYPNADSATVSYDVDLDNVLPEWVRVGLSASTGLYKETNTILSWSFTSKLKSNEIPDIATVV

Chain of Left-right determination factor 2 (Homo sapiens) (O00292 whole entry, looked up): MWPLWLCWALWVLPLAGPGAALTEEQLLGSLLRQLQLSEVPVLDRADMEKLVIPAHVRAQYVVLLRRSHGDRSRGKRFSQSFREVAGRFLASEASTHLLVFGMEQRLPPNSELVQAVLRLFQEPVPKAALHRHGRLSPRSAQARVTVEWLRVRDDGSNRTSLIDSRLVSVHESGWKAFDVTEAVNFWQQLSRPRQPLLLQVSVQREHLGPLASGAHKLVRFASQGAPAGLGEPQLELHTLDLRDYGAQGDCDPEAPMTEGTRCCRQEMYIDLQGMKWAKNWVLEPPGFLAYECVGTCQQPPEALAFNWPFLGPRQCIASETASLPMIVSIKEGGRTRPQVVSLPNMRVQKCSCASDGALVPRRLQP
Chain of Torsin-1A-interacting protein 1 (Homo sapiens) (Q5JTV8 whole entry, looked up): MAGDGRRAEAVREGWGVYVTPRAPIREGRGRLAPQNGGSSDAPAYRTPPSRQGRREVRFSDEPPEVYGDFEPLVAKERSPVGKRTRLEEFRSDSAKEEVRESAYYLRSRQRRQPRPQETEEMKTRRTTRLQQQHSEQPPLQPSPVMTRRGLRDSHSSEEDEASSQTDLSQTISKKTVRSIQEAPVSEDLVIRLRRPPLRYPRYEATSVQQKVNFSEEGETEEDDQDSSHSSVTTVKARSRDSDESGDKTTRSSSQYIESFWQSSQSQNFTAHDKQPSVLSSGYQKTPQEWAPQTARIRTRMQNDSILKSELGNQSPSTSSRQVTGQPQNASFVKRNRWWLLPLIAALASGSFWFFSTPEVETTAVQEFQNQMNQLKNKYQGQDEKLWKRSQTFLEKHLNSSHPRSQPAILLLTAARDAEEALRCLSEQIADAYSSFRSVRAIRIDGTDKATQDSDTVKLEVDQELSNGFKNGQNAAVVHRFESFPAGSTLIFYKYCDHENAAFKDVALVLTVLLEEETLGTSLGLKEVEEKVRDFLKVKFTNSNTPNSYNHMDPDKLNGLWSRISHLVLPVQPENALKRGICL
Chain of Alpha-bungarotoxin (Bungarus multicinctus) (P60615 whole entry, looked up): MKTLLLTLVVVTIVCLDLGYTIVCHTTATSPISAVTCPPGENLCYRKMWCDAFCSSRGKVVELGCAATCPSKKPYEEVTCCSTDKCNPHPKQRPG
Chain of Albumin (Bos taurus) (P02769 whole entry, looked up): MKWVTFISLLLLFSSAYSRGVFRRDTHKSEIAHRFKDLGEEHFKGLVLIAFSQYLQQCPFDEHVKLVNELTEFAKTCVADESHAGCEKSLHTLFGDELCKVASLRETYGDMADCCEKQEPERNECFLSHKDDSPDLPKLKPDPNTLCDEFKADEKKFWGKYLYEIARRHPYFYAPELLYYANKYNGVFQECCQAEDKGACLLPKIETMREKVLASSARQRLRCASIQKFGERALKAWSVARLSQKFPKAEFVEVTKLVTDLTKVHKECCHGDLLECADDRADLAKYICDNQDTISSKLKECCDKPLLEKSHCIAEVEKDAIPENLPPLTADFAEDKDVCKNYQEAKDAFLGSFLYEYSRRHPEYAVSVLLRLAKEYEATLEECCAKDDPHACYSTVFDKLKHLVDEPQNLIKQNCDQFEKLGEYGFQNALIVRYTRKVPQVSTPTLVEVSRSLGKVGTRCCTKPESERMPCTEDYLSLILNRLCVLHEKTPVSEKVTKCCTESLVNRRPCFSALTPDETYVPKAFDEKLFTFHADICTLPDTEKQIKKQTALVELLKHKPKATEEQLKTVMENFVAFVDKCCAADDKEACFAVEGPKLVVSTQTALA

| SMILES | composite z-score [1] | z-score [2] | composite z-score [3] | composite z-score [4] | composite z-score [5] | composite z-score [6] | composite z-score [7] | composite z-score [8] | composite z-score [9] | composite z-score [10] | composite z-score (Albumin (Bos taurus)) | composite Z-score [11] | composite z-score [12] | composite z-score [13] | composite z-score [14] | composite z-score [15] | composite z-score [16] | composite z-score (Sam68 (KHDRBS1)) | composite z-score [17] | composite z-score [18] |
| --- | --- | --- | --- | --- | --- | --- | --- | --- | --- | --- | --- | --- | --- | --- | --- | --- | --- | --- | --- | --- |
| COCCCNC(=O)[C@@]1(Cc2ccccc2I)c2ccccc2C(=O)N(Cc2ccccc2C(F)(F)F)[C@H]1c1ccc(CO)cc1 | 1.1 | -0.594 | -2.26 | -0.285 | -0.664 | -0.136 | -0.0848 | 0.2 | -0.0065 | -0.458 | 0.251 | 0.29 (inactive) | -0.136 | -0.148 | 0.487 | 1.85 | -0.462 | 0.302 | -1.44 | -0.375 |
| CN1C(=O)C2C=CC(C(O)COCc3ccccc3)N(Nc3ccc([N+](=O)[O-])cc3[N+](=O)[O-])C2C1=O (stereo not given) | 0.826 | -0.295 | -0.759 | -0.528 | -0.626 | 0.173 | -0.328 | 0.702 | 0.503 | 0.814 | 0.186 | 0.215 (inactive) | 0.0596 | 0.046 | 0.368 | 1.49 | 0.578 | 0.447 | -0.693 | -0.445 |
| COC(=O)[C@@]1(Cc2ccccc2)[C@H]2c3cc(C(=O)N(C)C)n(Cc4nc5ccccc5[nH]4)c3C[C@H]2CN1C(=O)c1ccccc1 | 1.33 | 0.401 | -0.4 | 0.492 | 1.2 | 0.0328 | 0.108 | 2.16 | 1.62 | 1.3 | 1.01 | 0.0729 (inactive) | 0.266 | 0.0576 | 0.826 | 3.44 | 0.972 | 1.24 | -0.538 | 1.09 |
| O=C1N(Cc2ccccc2)c2ccccc2C[C@@]12N=C(c1ccc(OCCCO)cc1)O[C@H]2c1ccccc1 | 1.34 | -3.11 | -0.297 | 0.333 | -0.458 | -0.103 | 0.0948 | 0.576 | 0.176 | 0.849 | 0.542 | -0.329 (inactive) | -0.0328 | -0.0664 | 0.183 | 2.47 | -0.0401 | 1.29 | 0.0949 | 1.06 |
| Cc1ccc(N2C(=O)c3ccccc3[C@@H](C(=O)NCCN3CCOCC3)[C@@H]2c2ccc(CO)cc2)nc1 | 0.113 | 0.193 | -1.29 | -0.287 | 0.609 | -0.1 | -0.214 | -0.434 | -1.3 | -0.843 | 0.132 | 0.309 (inactive) | 0.595 | -0.162 | -0.234 | 0.719 | -0.496 | -0.342 | -1.27 | -0.469 |
| O=C1NC(=O)C2C1C=CC(C(O)C(O)CO)N2Nc1ccccn1 (stereo not given) | 0.492 | 0.538 | 0.322 | 0.339 | -0.635 | 0.0502 | -0.0035 | -0.201 | 0.0465 | 0.315 | 0.319 | 0.035 (inactive) | 0.0026 | -0.207 | 0.315 | 0.344 | 0.635 | 0.523 | 0.105 | 0.932 |
| O=C(NCCN1CCOCC1)[C@@H]1c2ccccc2C(=O)N(CC23CC4CC(CC(C4)C2)C3)[C@H]1c1ccc(CO)cc1 | 1.45 | -2.21 | 0.662 | 1.7 | -0.236 | -0.0519 | -0.0362 | -0.112 | 0.405 | 1.43 | 0.974 | 0.864 (inactive) | 0.216 | 0.0129 | 0.642 | 2.17 | 0.522 | 1.3 | 0.0884 | 1.14 |
| C=C(CCCC)/C(=C/C[C@@H](OC(C)=O)c1cccc(OCCO)c1)c1cc(C(=O)OC)ccc1OC | 0.364 | -2.02 | -0.227 | -0.405 | -0.788 | -0.119 | 0.111 | -0.18 | 0.714 | 0.621 | 0.119 | 0.303 (inactive) | -0.0131 | -0.168 | 0.561 | -0.22 | -0.247 | 0.71 | -0.0137 | -0.656 |
| Cc1ccc(S[C@]2(C(=O)NC(C)C)CC(=O)N(Cc3ccccc3)[C@@H]2c2ccc(CO)cc2)cc1 | -0.905 | -1.36 | -1.82 | -0.0379 | 0.175 | -0.124 | -0.2 | 0.0258 | -0.142 | 0.329 | 0.161 | 0.339 (inactive) | -0.333 | -0.0451 | 0.445 | -0.0367 | -0.915 | -0.76 | -1.31 | -1.06 |
| COC(=O)[C@@]1(Cc2ccc(F)cc2)[C@H]2c3cc(C(=O)N4CCCC4)n(CCSCCO)c3C[C@H]2CN1C(=O)c1ccccc1 | 1.2 | -1.24 | -0.721 | 1.34 | 0.318 | 0.0914 | 1.08 | 1.56 | 0.403 | 0.566 | 0.855 | -0.338 (inactive) | 0.241 | 0.231 | 0.839 | 3.25 | 0.258 | 0.644 | -0.562 | 0.532 |
| [N-]=[N+]=NCc1ccccc1[C@H]1OC(c2ccc(OCCCO)cc2)=N[C@@]1(CCS(=O)(=O)c1ccccc1)C(=O)NCCN1CCOCC1 | 1.49 | -0.233 | 0.0744 | 1.39 | 0.593 | 0.143 | -0.107 | -0.612 | 1.06 | 1.3 | 0.888 | 0.516 (inactive) | 0.596 | 0.163 | 0.621 | 2.76 | 0.654 | 1.3 | -0.222 | 0.944 |
| CC(=O)NCCCC[C@@H]1NC(=O)[C@H]2C[C@@H](C(=O)O)[C@@H](c3cccc(OCCO)c3)N2C1=O | 1.11 | -1.14 | 0.978 | 0.0626 | -0.767 | 0.27 | 0.588 | 1.51 | 1.53 | 1.49 | 0.757 | 0.446 (inactive) | 0.348 | -0.0644 | 0.415 | 1.05 | 1.32 | 1.29 | 1.11 | 0.587 |
